Growth data for 38 molecules are collected here from PubChem BioAssay (NCI).

About 83,000 compounds went through this panel and 20% of them were active in at least one assay; those are over-represented in the sample as a whole.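 Values shown are percent growth following 48 h exposure of cells in 96-well plates to a single concentration of compound; below 10 was considered active.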 The source made the active and inactive calls.

One assay concerns A498 renal. The assay is described as follows: NCI-60 one-dose screen, 48 h (100 = growth as untreated, 0 = no growth, -100 = all killed). The conditions noted are these: 10 µM unless noted.
In the case of `CC[n+]1ccc2c(c1)C(=O)c1nccc3c1c-2nc1ccccc13`, the growth is -9.88% (active).

As for `COc1ccc(-c2csc(NC(=O)CN3CCN(c4cc5c(cc4F)c(=O)c(C(=O)O)cn5C4CC4)CC3)n2)cc1`, the growth was -10.1% (active).

With `O=C1c2cc3c(cc2-c2c1c1cc(F)c(F)cc1c(=O)n2C[C@H](O)CO)OCO3`, the growth was -79.4% (active).

`Cn1c2ccccc2c2c3c(c4c5ccccc5n(CCCCCC#N)c4c21)C(=O)N(O)C3=O`: the growth is -32% (active).

For `CCOC(=O)c1c2c(n3ccc(NC(=O)CCN4CCOCC4)cc13)C(=O)c1ncccc1C2=O`, the growth was 56.2% (inactive).

In the case of `Oc1ccccc1N=Cc1c(O)ccc2ccccc12`, the growth was 64.8% (inactive).

For `O=c1ccc2cc3ccccc3cc2[nH]1`, the growth is 97.9% (inactive).

In the case of `O=C(Nc1ccc(Oc2ccc(F)cc2)c(Cl)c1)c1cccnc1`, the growth was 70.8% (inactive).

Regarding `CCCCCCCCCc1cc(CN2CCCCC2)c(O)c(CN2CCCCC2)c1`, the growth was 75% (inactive).

As to `CC/C(Cc1ccccc1)=C(\c1ccc(OCCN2CCCC2)cc1)c1ccc(OC(C)=O)cc1`, the growth is 87.9% (inactive).

Take `C=C1CC[C@@H]2[C@](C)(COC(C)=O)[C@H](OC(C)=O)CC[C@@]2(C)[C@@H]1CC(Nc1ccc(S(=O)(=O)Nc2nc(C)cc(C)n2)cc1)C1=CCOC1=O` (stereo partly specified): the growth was 85.3% (inactive).

For `COc1ccc2c(c1)C(=O)/C(=C/c1cccc(OCC(=O)Nc3nc4c(s3)CCCC4)c1)O2`, the growth is 92% (inactive).

Regarding `O=C([C@@H](COCc1ccccc1)N1C(=O)[C@@H](N2C(=O)OC[C@@H]2c2ccccc2)[C@H]1/C=C/c1ccccc1)N1CCC(CCN2CCCCC2)CC1`, the growth is 50.1% (inactive).

`O=c1[nH]c(-c2ccccn2)nc2sc3c(c12)CCCCC3`: the growth is 59.4% (inactive).

Take `NC1=CC(=O)C(=O)c2ccccc21`: the growth is 101% (inactive).

In the case of `CN1CCOCCOCCOc2ccccc2NC(=O)c2nc(cnc2N)-c2ccc(cc2)S1(=O)=O`, the growth is 29.3% (inactive).

Consider `COc1ccc(S(=O)(=O)NCCCNc2nccc(-c3c(-c4cccc(N)c4)nc4sccn34)n2)cc1`, for which the growth was 91.2% (inactive).

Take `COc1ccccc1N1CCN(CCn2c(=O)c3c(c4ccccc4n3C)n(C)c2=O)CC1`: the growth is 109% (inactive).

For the molecule `COc1cnc2c(c1)C(=O)c1c-2n(CCCBr)c(=O)c2cc([N+](=O)[O-])ccc12`, the growth was -29.8% (active).

`O=C(C[C@@H](C(=O)NCc1cccc(C(F)(F)F)c1)N1C(=O)[C@@H](N2C(=O)OC[C@@H]2c2ccccc2)[C@H]1/C=C/c1ccccc1)NC1CCN(Cc2ccccc2)CC1`: the growth was 49.8% (inactive).

With `CCCCCCNC(=O)Oc1ccc(/C(=C(\C)c2ccccc2)c2ccc(OCCN(CC)CC)cc2)cc1`, the growth is 81.7% (inactive).

Turning to `CC#CC#Cc1cccc(=O)o1`, the growth is 113% (inactive).

As for `CCCCCCCCCCCCNC(=O)[C@H]1CSC(c2ccc(OC)c(F)c2)N1` (stereo partly specified), the growth was -96.3% (active).

In the case of `O=C(CN1CCN(c2cc3c(cc2F)c(=O)c(C(=O)N/N=C/c2ccccc2)cn3C2CC2)CC1)N/N=C\c1ccccc1`, the growth is 78.7% (inactive).

`CNc1nc(C)c(-c2nc(Nc3cccc(S(N)(=O)=O)c3)ncc2F)s1`: the growth was -38.8% (active).

For `CC1=CC(=O)CC(C)(C)[C@@]1(O)/C=C/[C@@H](C)O`, the growth is 94.1% (inactive).

Turning to `CC(=O)Nc1ccc2c(c1)c(NC(C)=O)nn2C(=O)Nc1ccc(Cc2ccccc2)cc1`, the growth was 90.6% (inactive).

With `Cn1c2ccccc2c2c3c(c4c5ccccc5[nH]c4c21)C(=O)N(N)C3=O`, the growth was 60% (inactive).

Take `COc1cc(OC)c(/C=C/C(=O)c2c(OC)cc(OC)cc2OC)c(OC)c1`: the growth was 7.18% (active).

Turning to `CCCCCCCCCCCCCCCCCCNC(=O)[C@H]1CSC(c2ccc(OC)c(F)c2)N1` (stereo partly specified), the growth was 64.9% (inactive).

`O=C1c2cc3c(cc2-c2c1c1cc(Cl)c(Cl)cc1c(=O)n2C[C@H](O)CO)OCO3`: the growth is -73.3% (active).

Turning to `COc1cc2nc3cc([N+](=O)[O-])ccc3c(NCCCNCC(C)(C)O)c2cc1OC`, the growth was -82.2% (active).

Turning to `CC(C)C1=C[C@@]23CC[C@@H]4[C@](C)(CCC[C@@]4(C)C(=O)OCC#CCN4CCCC4)[C@H]2C[C@@H]1[C@H]1C(=O)OC(=O)[C@H]13`, the growth was 78.5% (inactive).

For `CN(C)c1ccc(/C=C(\C#N)c2nc3ccccc3s2)cc1`, the growth is 112% (inactive).

On to `COc1ccc(Cl)cc1Nc1nc(C(F)(F)F)ccc1C(=O)N/N=C/c1cccnc1`, for which the growth is 40.8% (inactive).

On to `CC(=O)C1=C(O)C=C2Oc3c(C(=O)/C=C/c4ccccc4)c(O)c(C)c(O)c3[C@]2(C)C1=O`, for which the growth was 14.3% (inactive).

For the molecule `Cn1c(=O)c2c(ncn2CC[N+](C)(C)C)n(C)c1=O`, the growth is 115% (inactive).

Regarding `OC(c1cc(-c2ccccc2)nc2ccc(Cl)cc12)C1CCCCN1` (stereo unspecified), the growth was 64.6% (inactive).

The test system of another assay is CCRF-CEM leukemia. Described as above. The conditions noted are these: 10 µM unless noted.
Consider `CC[n+]1ccc2c(c1)C(=O)c1nccc3c1c-2nc1ccccc13`, for which the growth was 0.574% (active).

Regarding `COc1ccc(-c2csc(NC(=O)CN3CCN(c4cc5c(cc4F)c(=O)c(C(=O)O)cn5C4CC4)CC3)n2)cc1`, the growth was 22.2% (inactive).

In the case of `O=C1c2cc3c(cc2-c2c1c1cc(F)c(F)cc1c(=O)n2C[C@H](O)CO)OCO3`, the growth is -10.9% (active).

For `Cn1c2ccccc2c2c3c(c4c5ccccc5n(CCCCCC#N)c4c21)C(=O)N(O)C3=O`, the growth is 3.22% (active).

On to `CCOC(=O)c1c2c(n3ccc(NC(=O)CCN4CCOCC4)cc13)C(=O)c1ncccc1C2=O`, for which the growth is 19.3% (inactive).

As for `Oc1ccccc1N=Cc1c(O)ccc2ccccc12`, the growth was 32.5% (inactive).

For the molecule `O=c1ccc2cc3ccccc3cc2[nH]1`, the growth is -72.7% (active).

On to `O=C(Nc1ccc(Oc2ccc(F)cc2)c(Cl)c1)c1cccnc1`, for which the growth was 101% (inactive).

Regarding `CCCCCCCCCc1cc(CN2CCCCC2)c(O)c(CN2CCCCC2)c1`, the growth is 61.7% (inactive).

Take `CC/C(Cc1ccccc1)=C(\c1ccc(OCCN2CCCC2)cc1)c1ccc(OC(C)=O)cc1`: the growth was 88.1% (inactive).

In the case of `C=C1CC[C@@H]2[C@](C)(COC(C)=O)[C@H](OC(C)=O)CC[C@@]2(C)[C@@H]1CC(Nc1ccc(S(=O)(=O)Nc2nc(C)cc(C)n2)cc1)C1=CCOC1=O` (stereo partly specified), the growth was 2.96% (active).

Consider `COc1ccc2c(c1)C(=O)/C(=C/c1cccc(OCC(=O)Nc3nc4c(s3)CCCC4)c1)O2`, for which the growth was -0.645% (active).

`O=C([C@@H](COCc1ccccc1)N1C(=O)[C@@H](N2C(=O)OC[C@@H]2c2ccccc2)[C@H]1/C=C/c1ccccc1)N1CCC(CCN2CCCCC2)CC1`: the growth is 95.4% (inactive).

Turning to `O=c1[nH]c(-c2ccccn2)nc2sc3c(c12)CCCCC3`, the growth is 26.7% (inactive).

Consider `NC1=CC(=O)C(=O)c2ccccc21`, for which the growth was 93% (inactive).

For `CN1CCOCCOCCOc2ccccc2NC(=O)c2nc(cnc2N)-c2ccc(cc2)S1(=O)=O`, the growth is 2.07% (active).

Consider `COc1ccc(S(=O)(=O)NCCCNc2nccc(-c3c(-c4cccc(N)c4)nc4sccn34)n2)cc1`, for which the growth is 78.4% (inactive).

Take `COc1ccccc1N1CCN(CCn2c(=O)c3c(c4ccccc4n3C)n(C)c2=O)CC1`: the growth is 102% (inactive).

Consider `COc1cnc2c(c1)C(=O)c1c-2n(CCCBr)c(=O)c2cc([N+](=O)[O-])ccc12`, for which the growth is 8.19% (active).

Take `O=C(C[C@@H](C(=O)NCc1cccc(C(F)(F)F)c1)N1C(=O)[C@@H](N2C(=O)OC[C@@H]2c2ccccc2)[C@H]1/C=C/c1ccccc1)NC1CCN(Cc2ccccc2)CC1`: the growth is 21% (inactive).

`CCCCCCNC(=O)Oc1ccc(/C(=C(\C)c2ccccc2)c2ccc(OCCN(CC)CC)cc2)cc1`: the growth is 40.5% (inactive).

Turning to `CC#CC#Cc1cccc(=O)o1`, the growth was 11.9% (inactive).

For the molecule `CCCCCCCCCCCCNC(=O)[C@H]1CSC(c2ccc(OC)c(F)c2)N1` (stereo partly specified), the growth is -42.5% (active).

Turning to `O=C(CN1CCN(c2cc3c(cc2F)c(=O)c(C(=O)N/N=C/c2ccccc2)cn3C2CC2)CC1)N/N=C\c1ccccc1`, the growth was 60.9% (inactive).

In the case of `CNc1nc(C)c(-c2nc(Nc3cccc(S(N)(=O)=O)c3)ncc2F)s1`, the growth was -2.73% (active).

For `CC1=CC(=O)CC(C)(C)[C@@]1(O)/C=C/[C@@H](C)O`, the growth is 104% (inactive).

Take `CC(=O)Nc1ccc2c(c1)c(NC(C)=O)nn2C(=O)Nc1ccc(Cc2ccccc2)cc1`: the growth was 89.8% (inactive).

With `Cn1c2ccccc2c2c3c(c4c5ccccc5[nH]c4c21)C(=O)N(N)C3=O`, the growth is 26.4% (inactive).

`COc1cc(OC)c(/C=C/C(=O)c2c(OC)cc(OC)cc2OC)c(OC)c1`: the growth is 6.27% (active).

`CCCCCCCCCCCCCCCCCCNC(=O)[C@H]1CSC(c2ccc(OC)c(F)c2)N1` (stereo partly specified): the growth was -14.4% (active).

For the molecule `O=C1c2cc3c(cc2-c2c1c1cc(Cl)c(Cl)cc1c(=O)n2C[C@H](O)CO)OCO3`, the growth is -5.01% (active).

As for `COc1cc2nc3cc([N+](=O)[O-])ccc3c(NCCCNCC(C)(C)O)c2cc1OC`, the growth was 1.71% (active).

For the molecule `CC(C)C1=C[C@@]23CC[C@@H]4[C@](C)(CCC[C@@]4(C)C(=O)OCC#CCN4CCCC4)[C@H]2C[C@@H]1[C@H]1C(=O)OC(=O)[C@H]13`, the growth was 85.7% (inactive).

Regarding `CN(C)c1ccc(/C=C(\C#N)c2nc3ccccc3s2)cc1`, the growth was 81.8% (inactive).

On to `COc1ccc(Cl)cc1Nc1nc(C(F)(F)F)ccc1C(=O)N/N=C/c1cccnc1`, for which the growth was 13% (inactive).

Turning to `CC(=O)C1=C(O)C=C2Oc3c(C(=O)/C=C/c4ccccc4)c(O)c(C)c(O)c3[C@]2(C)C1=O`, the growth is 22.1% (inactive).

Turning to `Cn1c(=O)c2c(ncn2CC[N+](C)(C)C)n(C)c1=O`, the growth was 109% (inactive).

`OC(c1cc(-c2ccccc2)nc2ccc(Cl)cc12)C1CCCCN1` (stereo unspecified): the growth was 64.6% (inactive).
